Inconclusive results are not listed. Where a call stands in place of a potency, no number is given. The source made the active and inactive calls. Unless noted, calls follow the shape of the dose curve; as a rule, active = well fitted curve in the direction sought with a large enough effect; inconclusive = small, poorly fitted or top-dose-only effect, or another doubt; inactive = no such curve, though single readings can be large; an effect the other way counts as inactive or inconclusive.
How the values were obtained:
[1] = qHTS Assay for Identification of Small Molecule Inducers of Hypoxia Response (AID 2120; active = well fitted curve in the direction sought with a large enough effect in the signal ratio, with a control signal flat, not every such curve was filed as active; the % refers to the signal ratio; also: potency is read from the fitted curve at half-maximal effect)
Summary of the method: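 Read-out: CCF4 FRET emission ratio 460nm/530nm (excitation 405nm), converted to %Activity, with AC50 fitted across a compound titration. ME-180 cells carried an HRE-driven beta-lactamase reporter; compound exposure 17 h, 37 degrees C.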

[2] = qHTS Assay for Lipid Storage Modulators (AID 1519; calls by dose curve); settings: Drosophila S3 cells, BODIPY lipid droplet/cell ratio, laser cytometry, cells loaded with oleic acid; for activity change, negative = inhibition: at 57.5 µM (top of the series)
Summary of the method: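 Cells seeded at 5,000 per well were treated with compounds over a concentration series and loaded with oleic acid (400 uM, as added). Lipid droplet fluorescence (488 nm excitation, 500-530 nm channel) was read by laser-scanning cytometry and normalized to 20 uM Triacsin C.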

[3] = molecular target: DNA repair nuclease/redox regulator APEX1 (Homo sapiens) (UniProt P27695); experiment: qHTS Validation Assay for Inhibitors of the Human Apurinic/apyrimidinic Endonuclease 1 (APE1) (AID 1705;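 also: TAMRA fluorescence gain over two minutes as APE1 cuts a quenched THF abasic duplex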)
Summary of the method: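 Fluorogenic double-stranded THF abasic-site substrate (5'-TAMRA/3'-BHQ-2), 50 nM final. Enzyme preincubated with compound 15 min at room temperature, then substrate added. Kinetic fluorescence (ex 525/em 598 nm) read three times at 60 s intervals; activity taken as third-minus-first read difference.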

[4] = Counterscreen for APE1 Inhibitors: Fluorescent Dye Displacement Validation Assay (AID 1707)
Summary of the method: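 Reaction mixture of 250 nM Thiazole Orange and 50 nM double-stranded abasic-site DNA was dispensed, compounds were pin-transferred, and fluorescence was read at endpoint (480 nm ex, 540 nm em). Reduced fluorescence indicated dye displacement by DNA binding.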

[5] = molecular target: Endonuclease 4 (Escherichia coli (strain K12)) (UniProt P0A6C1); experiment: Counterscreen for APE1 Inhibitors: qHTS Validation Assay for Inhibitors of Endonuclease IV (AID 1708)
Summary of the method: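 Measured as reaction progress, the fluorescence gain between first and third kinetic reads after adding 50 nM TAMRA/BHQ-2 THF duplex to 2 nM enzyme preincubated 15 min with compound; 2 mM MgCl2, pH 7.5.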

[6] = qHTS for differential inhibitors of proliferation of Plasmodium falciparum line 7G8 (AID 1815);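 also: parasite growth measured after three days of incubation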
[7] = qHTS for differential inhibitors of proliferation of Plasmodium falciparum line D10 (AID 1877);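 also: parasites grown with compound for 72 h before DNA staining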
[8] = qHTS for differential inhibitors of proliferation of Plasmodium falciparum line Dd2 (AID 1882); settings: Potency: Plasmodium falciparum Dd2 proliferation inhibition;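 also: compound exposure of 72 h on infected erythrocytes; nearly all actives have a fitted effect of over 65% in size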
Summary of the method: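 RBC culture, 0.3% parasitemia / 2.5% Hct final; cpd added by pin tool in DMSO; 72 h, 37 C, 5% CO2; lysis buffer + SYBR Green I, o/n RT dark; FI 485/535; norm. to artemisinin 0.29 uM and DMSO.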

[9] = qHTS for differential inhibitors of proliferation of Plasmodium falciparum line HB3 (AID 1886); settings: Potency: Plasmodium falciparum HB3 proliferation inhibition;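 also: parasites grown with compound for 72 h before SYBR Green readout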
[10] = molecular target: Ferritin light chain (Equus caballus) (UniProt P02791); experiment: qHTS Validation Assay for Identification of Novel General Anesthetics (AID 2323)
Summary of the method: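 Horse-spleen apoferritin (10 uM) in PBS with 50% saturated 1-aminoanthracene; compounds pin-transferred, 10 min at room temperature. Fluorescence read at 380/535 nm, normalized to free 1-AMA and 1-AMA/apoferritin values; four-parameter Hill fit.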

[11] = molecular target: ATP-dependent DNA helicase Q1 (Homo sapiens) (UniProt P46063); experiment: qHTS Validation Assay for Inhibitors of RecQ-Like Dna Helicase 1 (RECQ1) (AID 2353)
Summary of the method: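 RECQ1T1 50 nM; forked duplex (20 bp + 30-nt ss tails) 200 nM, ATP 2 mM final; pH 8.0, 2 mM MgCl2, 2.5 ug/ml poly(dI-dC); 15 min compound preincubation; discontinuous kinetic read over 2 h at RT.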

[12] = Cytometric Cell-Based qHTS for Inhibitors of the mTORC1 Signaling Pathway in MEF (Tsc2-/-, p53-/-) Cells (AID 2660);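 also: percent of cells above a phospho-rpS6 to PI ratio cutoff in each well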
Summary of the method: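 Tsc2-/-, p53-/- MEFs (empty vector) exposed to compound 24 h at 37 C, fixed, stained with Alexa-488 anti-phospho-rpS6 Ser235/236 and propidium iodide. Acumen laser scanning; phospho-S6/PI ratio thresholded against 7.5 nM rapamycin, reported as % positive cells.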

[13] = High Content Imaging Cell-Based qHTS for Inhibitors of the mTORC1 Signaling Pathway in MEF (Tsc2-/-, p53-/-) Cells (AID 2666); settings: at 38.3 µM (top of the series);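 also: percent of cells scored positive for phospho-rpS6 Ser235/236 immunostaining by imaging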
Summary of the method: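 Inhibition of rpS6 phosphorylation is measured by immunofluorescence imaging in empty-vector Tsc2-/-, p53-/- mouse embryonic fibroblasts after 24 hrs compound exposure at 37 degree Celsius. Results are reported as % positive cells per well.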

[14] = Validation screen for small molecules that induce DNA re-replication in MCF 10A normal breast cells (AID 463097); also: nearly all actives have a fitted effect of over 60% in size
Summary of the method: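 MCF 10A cells exposed to compound 48 hr at 37 C, 5% CO2, then Hoechst-stained 40 min. Laser-scanning imaging of nuclear DNA content (405 nm ex, 500-530 nm em); re-replication scored as rise in nuclei with elevated fluorescence intensity.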

[15] = measured here: cell count channel max response
[16] = measured here: lipid channel max response

Ferritin light chain (Equus caballus), sequence (P02791 2-175 limits assumed): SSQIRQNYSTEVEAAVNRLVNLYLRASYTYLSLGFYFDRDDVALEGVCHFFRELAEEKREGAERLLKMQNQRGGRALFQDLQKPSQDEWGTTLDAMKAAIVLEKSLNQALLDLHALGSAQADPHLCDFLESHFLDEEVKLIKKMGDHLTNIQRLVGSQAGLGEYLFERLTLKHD
ATP-dependent DNA helicase Q1 (Homo sapiens), sequence (P46063 whole entry, looked up): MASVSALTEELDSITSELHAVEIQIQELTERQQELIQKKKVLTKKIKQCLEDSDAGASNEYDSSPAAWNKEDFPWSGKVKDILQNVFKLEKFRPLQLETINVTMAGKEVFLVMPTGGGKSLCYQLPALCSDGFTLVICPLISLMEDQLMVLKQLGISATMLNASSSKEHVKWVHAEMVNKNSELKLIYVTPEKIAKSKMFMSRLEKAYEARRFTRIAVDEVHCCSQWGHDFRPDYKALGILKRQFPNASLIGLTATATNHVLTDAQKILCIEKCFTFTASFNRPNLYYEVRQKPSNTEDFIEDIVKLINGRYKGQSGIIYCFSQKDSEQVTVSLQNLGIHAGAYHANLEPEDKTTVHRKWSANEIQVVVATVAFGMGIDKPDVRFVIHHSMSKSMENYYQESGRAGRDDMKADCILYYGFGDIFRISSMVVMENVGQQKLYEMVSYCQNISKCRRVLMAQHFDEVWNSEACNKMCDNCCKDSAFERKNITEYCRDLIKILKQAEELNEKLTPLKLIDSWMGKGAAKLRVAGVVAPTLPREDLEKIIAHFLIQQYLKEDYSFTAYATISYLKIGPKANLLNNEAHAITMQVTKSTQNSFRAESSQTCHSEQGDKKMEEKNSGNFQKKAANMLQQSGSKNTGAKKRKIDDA
DNA repair nuclease/redox regulator APEX1 (Homo sapiens), sequence (P27695 whole entry, looked up): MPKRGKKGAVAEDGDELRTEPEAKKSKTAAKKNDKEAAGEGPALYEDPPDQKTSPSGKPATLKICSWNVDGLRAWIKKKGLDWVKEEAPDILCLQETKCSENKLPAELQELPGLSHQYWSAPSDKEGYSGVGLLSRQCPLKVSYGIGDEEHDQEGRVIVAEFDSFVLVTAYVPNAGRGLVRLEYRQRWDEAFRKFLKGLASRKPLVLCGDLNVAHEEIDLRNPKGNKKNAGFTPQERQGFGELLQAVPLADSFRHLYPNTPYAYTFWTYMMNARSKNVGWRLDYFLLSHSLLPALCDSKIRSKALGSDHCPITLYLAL

SMILES: NCCN
- Potency [1]: inactive

SMILES: CC/C=C\C/C=C\C/C=C\CCCCCCCC(=O)O
- Potency [1]: inactive

SMILES: O.O.O.O.O.O.O.O=S(=O)([O-])[O-].[Co+2]
- Potency [1]: 31.6 µM (active)

SMILES: Nc1nccs1
- activity change, negative = inhibition [2]: 6.96% (inactive)
- max response [2, 15]: -1.03%
- max response [2, 16]: 14.6%
- Potency [1]: inactive

SMILES: O=c1n(CC2CO2)c(=O)n(CC2CO2)c(=O)n1CC1CO1 (stereo not drawn)
- Potency [1]: inactive

SMILES: OCc1ccccc1
- Potency [1]: inactive

SMILES: Cc1ccc(S(=O)(=O)O)cc1C
- Potency [1]: inactive

SMILES: CC(C)O
- Potency [1]: inactive

SMILES: C/C=C/C=C/C(=O)O
- Potency [1]: inactive

SMILES: CCCCC
- Potency [1]: inactive

SMILES: OC[C@H]1O[C@@H]2O[C@H]3[C@H](O)[C@@H](O)[C@@H](O[C@H]4[C@H](O)[C@@H](O)[C@@H](O[C@H]5[C@H](O)[C@@H](O)[C@@H](O[C@H]6[C@H](O)[C@@H](O)[C@@H](O[C@H]7[C@H](O)[C@@H](O)[C@@H](O[C@H]1[C@H](O)[C@H]2O)O[C@@H]7CO)O[C@@H]6CO)O[C@@H]5CO)O[C@@H]4CO)O[C@@H]3CO
- Potency [1]: inactive

SMILES: CCOC(C)OCC
- Potency [1]: inactive

SMILES: C[C@H](CCC(=O)O)[C@H]1CC[C@H]2[C@@H]3[C@H](O)C[C@@H]4C[C@H](O)CC[C@]4(C)[C@H]3C[C@H](O)[C@]12C
- Potency [1]: inactive

SMILES: OCC(O)CO
- Potency [1]: inactive

SMILES: CO/N=C(/C(=O)N[C@@H]1C(=O)N2C(C(=O)O)=C(COC(N)=O)CS[C@H]12)c1ccco1
- Potency [1]: inactive

SMILES: c1ccc2ccccc2c1
- Potency [1]: inactive

SMILES: Oc1ccc(/C=C/c2cc(O)cc(O)c2)cc1
- activity change, negative = inhibition [2]: 25.3% (inactive)
- max response [2, 15]: -23.2%
- max response [2, 16]: 2.31%
- outcome [3]: inactive
- outcome [4]: inactive
- outcome [5]: inactive
- Potency [6]: inactive
- outcome [7]: inactive
- Potency [8]: inactive
- Potency [9]: inactive
- outcome [10]: inactive
- outcome [11]: inactive
- outcome [12]: inactive
- outcome [13]: inactive
- outcome [14]: inactive

SMILES: OCl
- Potency [1]: inactive

SMILES: CCCCO
- Potency [1]: inactive

SMILES: CC(C)(C)CC(C)(C)c1ccc(OCCO)cc1
- Potency [1]: inactive

SMILES: OB(O)O
- Potency [1]: inactive

SMILES: Cc1ncc[nH]1
- Potency [1]: inactive

SMILES: NC(N)=O
- activity change, negative = inhibition [2]: 6.91% (inactive)
- max response [2, 15]: 16.8%
- max response [2, 16]: 28%
- Potency [1]: inactive

SMILES: O=P(O)(O)O
- Potency [1]: inactive

SMILES: Nc1ncnc2c1ncn2[C@H]1CC[C@@H](CO)O1
- activity change, negative = inhibition [2]: 1.8% (inactive)
- max response [2, 15]: 3.29%
- max response [2, 16]: 6.18%
- Potency [1]: inactive

SMILES: [O-][N+](=Nc1ccccc1)c1ccccc1
- Potency [1]: inactive

SMILES: ClC(Cl)Cl
- Potency [1]: inactive

SMILES: CO
- Potency [1]: inactive

SMILES: CC[C@H]1OC(=O)[C@H](C)[C@@H](O[C@H]2C[C@@](C)(OC)[C@@H](O)[C@H](C)O2)[C@H](C)[C@@H](O[C@@H]2O[C@H](C)C[C@H](N(C)C)[C@H]2O)[C@](C)(O)C[C@@H](C)CN(C)[C@H](C)[C@@H](O)[C@]1(C)O
- Potency [1]: inactive

SMILES: CC1=CC(=O)NS(=O)(=O)O1
- Potency [1]: inactive
